Compound activity as filed in PubChem.
TrxR1 substrate = substrates of rat thioredoxin reductase 1 | purified TrxR1 substrate turnover, NADPH consumption readout | AID 588456 | O89049 | Potency, µM (series often up to 114 µM) | 390,000 tested, 0.01% active; note: nearly all actives have a fitted effect of over 50% in size
Target sequence (O89049 whole entry, looked up): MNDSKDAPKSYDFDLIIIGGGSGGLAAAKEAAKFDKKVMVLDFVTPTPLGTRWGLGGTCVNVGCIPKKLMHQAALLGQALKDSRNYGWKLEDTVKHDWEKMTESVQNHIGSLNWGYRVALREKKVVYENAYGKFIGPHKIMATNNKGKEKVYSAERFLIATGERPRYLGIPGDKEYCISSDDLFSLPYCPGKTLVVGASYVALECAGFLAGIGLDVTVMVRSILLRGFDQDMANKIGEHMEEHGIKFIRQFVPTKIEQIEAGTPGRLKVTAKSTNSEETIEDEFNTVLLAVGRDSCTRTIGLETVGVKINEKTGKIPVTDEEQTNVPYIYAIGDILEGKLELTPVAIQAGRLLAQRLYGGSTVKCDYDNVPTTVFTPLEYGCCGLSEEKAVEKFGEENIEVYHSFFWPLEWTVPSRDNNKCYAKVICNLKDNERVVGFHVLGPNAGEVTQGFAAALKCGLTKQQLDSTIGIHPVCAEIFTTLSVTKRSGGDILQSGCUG
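Rat TrxR1, dispensed at 90 nM, was prereduced with 400 uM NADPH (final) for 5 min at ~22 deg C, then incubated with compound 15 min before 400 uM selenite. A first-read NADPH fluorescence drop versus no-compound background flagged substrates.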
BRCA1 expr act = activators of BRCA1 expression; MCF7-BRCA1-FFLuc reporter, luminescence, 48 h; response scale: scaled: vehicle 0%, 10 µM genistein 100%; Potency, µM (series often up to 46.1 µM), usual class: activators; 380,000 tested, 1.1% active; AID 624202; note: nearly all actives have a fitted effect of over 80% in size
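First, MCF7-BRCA1-FFLuc cells (2000/well) attach for 2 h; next, compounds are pin-added and incubated 48 h at 37 °C; finally, luciferase reagent is added and luminescence read after 15 min.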
mIDH1 inhibitor = human IDH1 R132H inhibition; Potency, µM (series often up to 76.6 µM), most hits filed as inhibitors; 390,000 tested, 0.093% active; O75874; IDH1-R132H enzyme, NADPH consumption, diaphorase/resazurin fluorescence; note: nearly all actives have a fitted effect of over 65% in size
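IDH1-R132H (0.5 ug/mL dispensed) in pH 7.5 Tris buffer was preincubated 30 min with compound, then given a substrate mix of 0.016 mM NADPH and 2 mM alpha-KG for 80 min at room temperature; remaining NADPH was read by diaphorase/resazurin fluorescence.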
Giardia kill = kills Giardia lamblia; Giardia lamblia trophozoite viability; activity change, % at 7.66 µM, hits read low; 340,000 tested, 0.15% active; in the data active = activity change below about -80%; inconclusive = between about -30% and that limit;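 note: parasites exposed to compound for two days anaerobically before the ATP read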
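Viability, read as ATP luminescence: trophozoites at 100 cells/well, compound added, 48 hrs anaerobic at 37 deg C, then 15-30 min room-temperature development before reading.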
rTrxR1 inhibitor = rat TrxR1 inhibition; O89049; Potency, µM (doses to about 114 µM), actives largely listed as inhibitors; AID 588453; 390,000 tested, 1% active; recombinant rTrxR1, NADPH fluorescence consumption, selenite substrate; note: nearly all actives have a fitted effect of over 65% in size
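Rat TrxR1 (90 nM in the dispensed reagent) was pre-reduced with 400 uM NADPH for 5 min at room temperature, then incubated with compound for 15 min. After 400 uM selenite was added, NADPH fluorescence (Ex 340/Em 450 nm) was followed for 8 min.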
IL-2 act = IL-2 activation. IL-2 activation reporter assay, cell-based qHTS; stimulated with anti-CD3/CD4/CD28 beads; in transgenic mouse T cells. 360,000 tested, 0.065% active. AID 652025. activation, % (series mostly up to about 46 µM); in the data active = activation above about 50%; inconclusive = mostly about 30% to 49%
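Unstimulated transgenic mouse T cells, 750 per well, received compound and, after 60 minutes, anti-CD3/anti-CD4 bead plus anti-CD28 stimulation. EGFP and DsRed were quantified after 18 hours.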
A number is an active result; 0 = inactive; ? = inconclusive; - = no result given. Hits are enriched below; roughly 2.2% of the tested compounds scored in any of these assays. Unless noted, calls come from the whole dose curve; as a rule, active = well fitted curve in the direction sought with a large enough effect; inconclusive = small, poorly fitted or top-dose-only effect, or another doubt; inactive = no such curve, though single readings can be large; an effect the other way counts as inactive or inconclusive.

SMILES	TrxR1 substrate	BRCA1 expr act	mIDH1 inhibitor	Giardia kill	rTrxR1 inhibitor	IL-2 act
COc1ccc(-c2csc(NCc3ccco3)n2)cc1C	0	6.3µM	0	0	0	0
O=C(/N=C1\NC(=O)C(F)(C(F)(F)F)S1)NC1CCCCC1 (configuration not stated)	0	0	0	0	25µM	0
Cc1ccccc1CS(=O)(=O)c1nnc([C@H](CC(C)C)NC(=O)OC(C)(C)C)o1	0	0	0	0	3.98µM	0
O=C(Oc1ccc(-c2ccccc2)cc1)N1CCCCC1	0	7.1µM	0	0	0	0
Cc1ccccc1OCC1Cc2c(nc(N)c(C#N)c2N)O1 (configuration not stated)	0	6.31µM	0	0	0	0
CCOC(=O)N1CCC(NC(=O)c2cnn(-c3ccc(C)cc3)c2C2CCN(C(=O)OC(C)(C)C)CC2)CC1	0	-	0	-	0	-
COc1ccc(OC)c(NC(=O)CCc2c(C)nc3c(c(C)nn3C(C)(C)C)c2C)c1	0	0	0	-	0	-
O=C(CC(C(=O)O)c1ccccc1)c1cccs1 (configuration not stated)	0	0	0	0	0	0
CC(C)C(C(=O)O)N1C(=O)/C(=C/C=C/c2ccco2)SC1=S (configuration not stated)	?	0	0	0	31.6µM	0
O=C(c1ccc2c(c1)N(Cc1ccccc1F)C(=O)c1ccccc1S2(=O)=O)N1CCC(Cc2ccccc2)CC1	0	0	0	-	0	-
N=c1oc2cc(O)ccc2cc1C(=O)Nc1ccc(F)cc1	0	1.58µM	0	0	?	0
Cc1ccc(N/C(C(Cl)=C(Cl)Cl)=C(/Cl)[N+](=O)[O-])c(C)c1	0	0	0	-94.4	?	0
CC1Cc2cc(S(=O)(=O)NCc3ccc(F)cc3)ccc2N1C(=O)C1CCC1 (configuration not stated)	0	-	0	-	0	-
Cc1ccc(/C=C2\SC(=S)N(C3CCS(=O)(=O)C3)C2=O)o1 (configuration not stated)	0	0	0	0	16µM	0
COc1ccc(-c2nnc(-c3cccnc3)o2)cc1	0	?	0	0	0	0
CC(C)(C)OC(=O)N/N=C\c1ccc(OC(=O)c2ccco2)cc1	0	7.94µM	0	0	0	0
COCC(=O)Nc1nc2n(n1)C(c1ccc(Cl)cc1)CC(c1ccc(OC)cc1)N2 (configuration not stated)	0	0	0	0	18µM	0
CCOc1cc(C(=O)Nc2ccc(S(=O)(=O)Nc3cc(OC)nc(OC)n3)cc2)cc(OCC)c1OCC	0	-	0	-	0	-
NNC(=O)c1csc(CS(=O)(=O)c2ccc(Cl)cc2)n1	0	0	0	0	0	0
O=C1C=CC(=O)N1c1ccc(OC(F)F)cc1	0	0	0	0	1.1µM	0
Cc1ccc(/C(N)=N/OC(=O)Cc2cccs2)cc1	0	11µM	0	0	0	0
Cc1cc(C)n(S(=O)(=O)c2ccccc2)n1	0	0	0	0	0	0
Cc1cc2nc(-c3ccc[nH]c3=O)n(Cc3ccc(F)cc3)c2cc1C	0	0	0	0	?	0
O=C(NN1C(=O)/C(=C/C=C/c2ccco2)SC1=S)c1ccncc1	0	0	0	0	12.6µM	0
CSc1nc(-c2ccco2)nn1C(=O)c1ccco1	0	0	0	0	?	0
SMILES	TrxR1 substrate	BRCA1 expr act	mIDH1 inhibitor	Giardia kill	rTrxR1 inhibitor	IL-2 act
CCCCCCCCn1c2c(c(=N)c3ccccc31)CCC2	0	0	0	0	0	0
COc1cccc(CNC(=O)Cn2cc3c(n2)-c2c(oc(C(=O)N4CCCC4)c2C)CC3)c1OC	0	-	0	-	0	-
Cn1c(SCc2c(F)cccc2Cl)nnc1-c1cccs1	0	4µM	0	0	0	0
COC(=O)/C(=C/c1cccnc1)NC(=O)c1ccccc1	0	0	0	0	0	0
COc1ccc(NC(=O)CCn2c(-c3ccc(F)cc3)cc(C(C)=O)c2C)c(OC)c1	0	-	0	-	0	-
c1ccc(CSc2ncnc3c2ncn3C2CCCCO2)cc1 (configuration not stated)	0	?	0	0	0	0
COc1ccc(C(C(=O)NC2CCCCC2)N(Cc2cccs2)C(=O)Cc2c[nH]c3ccccc23)cc1OC (configuration not stated)	0	0	0	0	0	0
O=C(Cc1ccccc1)Nc1ccc(CN2CCOCC2)cc1	0	10µM	0	0	0	0
